Screening data from PubChem BioAssay.
mHTT CaM bind: inhibitors of human mutant huntingtin-calmodulin interaction; P42858; AlphaScreen His-mHTT/GST-CaM binding, luminescence; inhibition, % at 15 µM; 190,000 tested, 3.6% active; AID 1671202;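 also: 0% = both proteins with DMSO and 100% = one protein alone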
Pf apPOL inh: Pf-apPOL DNA polymerase inhibition; Recombinant Pf-apPOL, molecular beacon fluorescence, 1.5 h; inhibition, % at 10 µM; 210,000 tested, 0.25% active; AID 1794808
Active calls of the source: *; / = not tested or not shown. The list is not random: actives were taken first. Their share in the collection is about 3.5%. Rule as the data show it: active = inhibition above about 50%; inactive = the rest.

SMILES | mHTT CaM bind | Pf apPOL inh
c1ccc2c(Cc3c[nH]c4ccc(-c5ccncc5)cc34)c[nH]c2c1 | 100.1* | 3.1
COc1ccc(Cl)cc1C(=O)Nc1nc2ccc(S(C)(=O)=O)cc2s1 | 1.0 | 0.9
COc1cc(C)c(C)cc1S(=O)(=O)n1nnc2ccccc21 | 88.5* | -2.3
COc1ccc(N2C(=O)NC3c4ccccc4OC2(C)C3C)cc1 (centres undefined) | 10.0 | -6.6
COc1ccc(NC(=O)N2CCN(Cc3nc4ccccc4[nH]3)CC2)cc1OC | 3.2 | -6.8
Cn1c(=O)cc2c3c(c(N4CCCCC4)ccc31)C(=O)c1ccccc1-2 | 55.0* | -9.1
COc1ccc(CCNc2oc(COc3ccc(OC)cc3)nc2C#N)cc1 | -5.0 | 3.8
CSc1ccc(/C=C2\N=C(c3ccc(C)c([N+](=O)[O-])c3)OC2=O)cc1 | 8.0 | -1.4
CC1(C(=O)O)COC(c2ccc([N+](=O)[O-])cc2)OC1 (centres undefined) | -3.0 | -2.7
Cc1ccsc1CN1CCN(c2ccc(F)cc2)CC1 | 3.9 | -10.5
CCn1cc2c(c1-c1ccccc1)c(=O)n(C)c(=O)n2C | -4.0 | 5.9
CC(=O)N(C)CCc1noc(-c2cc3ccccc3[nH]2)n1 | -4.9 | -3.9
CCC(=O)Nc1c(-c2cc(C)cc(C)c2)nc2ccccn12 | 14.1 | -1.6
CSc1ccc(C(Nc2ccccn2)c2ccc3cccnc3c2O)cc1 (centres undefined) | 99.0* | 1.7
O=C1C(=O)N(Cc2ccccc2)c2ccc(Br)cc21 | 48.0 | 5.0
CCCC(=O)c1cc2c(cc1[N+](=O)[O-])OCCO2 | 1.1 | -4.9
Cc1ccccc1NC1=C(N)C(=O)c2ccccc2C1=O | 58.9* | -7.5
Cc1cccc(CNC(=O)c2nn(C)c3c2CN(C(=O)Cc2ccccc2)CC3)c1 | 63.5* | 11.1
Cc1ccc(S(=O)(=O)Nc2cccc3cccnc23)cc1 | 37.9 | -44.7
O=C(COc1ccc(Cl)cc1)N1CCC2(CC1)Nc1ccccc1-n1cccc12 | 93.2* | -2.0
COc1ccc(C2C3=C(CC(C)(C)CC3=O)Nc3nc(-c4ccc(O)cc4)nn32)cc1 (centres undefined) | 50.2* | 1.5
CCN(C(=O)C1CCN(c2cc(=O)n(C)c(=O)n2C)CC1)c1cccc(Cl)c1 | 30.1 | -3.6
NS(=O)(=O)c1ccc(CCNC(=O)/C=C/c2ccc3c(c2)OCO3)cc1 | 20.0 | -2.6
N#Cc1c(C(F)(F)F)cc(-c2cccs2)nc1SCC(=O)Nc1ccc([N+](=O)[O-])cc1 | 0.0 | 63.8*
C#CCOc1ccc(C2CC(=O)Nc3n[nH]c(C)c32)cc1 (centres undefined) | 0.1 | -2.3
SMILES | mHTT CaM bind | Pf apPOL inh
N#C/C(=C\C=C\c1ccccc1)c1nc(-c2ccc([N+](=O)[O-])cc2)cs1 | 6.7 | 4.2
COc1cc(OC)c(C2SCCN2S(=O)(=O)c2ccc(Cl)cc2)cc1OC (centres undefined) | 32.0 | -4.5
Cc1cc(C(=O)NCC(O)c2sccc2C)no1 (centres undefined) | -2.9 | -3.4
CC1(C)CC(=O)C2=C(C1)N(c1ccccc1)C(N)=C(C#N)C2c1ccc(Br)s1 (centres undefined) | 89.0* | -3.0
O=C(NCC1COC2(CCCC2)O1)c1ccc([N+](=O)[O-])cc1 (centres undefined) | 0.6 | -0.7
CC(=O)CC1c2cc(F)ccc2C=C(c2ccsc2)N1c1ccc(-c2cccnc2)cc1 (centres undefined) | 9.1 | 4.5
Cc1ccc(CNC(=O)c2nc(-c3ccncc3)cs2)cc1 | 14.3 | -6.4
CC1=NN(c2ccc(C)c(C)c2)C(=O)/C1=C/c1ccc([N+](=O)[O-])cc1 | 53.0* | 3.1
COC(=O)C(C)Oc1ccc2oc(=O)c(-c3ccc(OC)cc3)c(C)c2c1 (centres undefined) | -10.8 | -35.1
N#CC1=C2N=C(N)c3c(sc4c3CCCCC4)N2C2=C(C(=O)CCC2)C1c1cccnc1 (centres undefined) | 61.0* | -5.6
Clc1cccc(CN2CCc3nc(N4CCN(c5ccccn5)CC4)ncc3C2)c1 | 45.8 | -0.5
COCCCNC(=O)C1CCN(c2ncccc2-c2nc(-c3cccc(F)c3)no2)CC1 | -3.7 | -3.5
COc1cc(OC)c2ccc(=O)oc2c1C(CCN1CCN(c2ccccc2)CC1)c1ccc(N(C)C)cc1 (centres undefined) | 83.5* | -2.4
COCCN1C(=O)C(O)=C(C(=O)c2ccc(C)o2)C1c1cccc(OC)c1 (centres undefined) | 4.8 | -2.1
COc1ccc(N(C=NC#N)CC(=O)c2ccccc2)cc1 | 1.3 | -4.0
O=C(Nc1nnc(-c2cccs2)o1)C1=COCCO1 | 31.7 | 0.1
CC(C)C1N=C(c2ccc3c(c2)OCO3)CC(c2cc(Cl)ccc2O)N1 (centres undefined) | 67.0* | -1.3
C#CCOc1c(CC=C)cc(C=O)cc1OCC | -22.2 | -13.1
COc1ccc(CC(=O)Nc2ccc3ncnc(N4CCCCC4)c3c2)cc1Cl | 55.4* | 0.8
CC1(C)OC[C@@H]([C@@H]2OC(=O)C(O)=C2O)O1 | 1.4 | /
N#CC1=C(S)NC(=O)C([n+]2ccccc2)C1c1ccc(F)c(Br)c1 (centres undefined) | 33.0 | -1.0
CC1CCc2c(sc3nc4c5ccccc5c(NCc5ccco5)nn4c(=O)c23)C1 (centres undefined) | 35.1 | 0.1
Cc1ccccc1C(=O)N1CCCC(c2ccnc(-c3ccccc3)n2)C1 (centres undefined) | -1.7 | -3.4
S=C(NN=Cc1ccn[nH]1)NC1CCCCC1 | / | -1.6
CCc1noc(-c2cccn2CC(=O)OC)n1 | -3.1 | -0.5
SMILES | mHTT CaM bind | Pf apPOL inh
CCOc1ccc(CCN2C(=O)CC(C(N)=O)SC2=Nc2ccc(F)cc2)cc1OCC (centres undefined) | 40.0 | -5.0
COc1ccc(OC)c(C2C3=C(CCCC3=O)Nc3ncnn32)c1 (centres undefined) | 1.0 | -3.1
COc1ccccc1CNc1ccccc1 | 2.7 | -10.0
COc1ccc2cc(C(=O)NC(C)=O)c(=Nc3ccc(C#N)cc3)oc2c1 | 0.0 | 64.9*
COc1ccc(NCc2ccccc2Br)cc1OC | 73.1* | 6.1
O=c1[nH]c2ccc(Cl)cc2c(-c2ccccc2)c1C1=NOC(c2ccc(F)cc2)C1 (centres undefined) | 100.0* | 5.4
CCOC(=O)C(CCCN=C(N)N)NC(=O)c1ccccc1 (centres undefined) | / | -4.7
CNC(=O)c1c(N=Cc2ccccc2O)sc2c1CCCC2 | 61.0* | 6.4
CCSc1nnc(-c2nn(C)c3c2CN(C(=O)c2ccoc2)CC3)n1C | -2.1 | -0.8
C=CCc1c(C)nc2nc(SCC(=O)Nc3ccc(C)c(C)c3)nn2c1C | 53.0* | -3.7
COc1cc(CN2CCc3nc(Nc4ccc5c(c4)OCO5)ncc3C2)cc(OC)c1OC | 12.7 | 1.8
COc1cccc2c1NC(c1ccccc1[N+](=O)[O-])C1CC=CC21 (centres undefined) | 73.0* | -1.1
